D1 ag = agonists of human D1 dopamine receptor; P21728; activation, % at 2 µM; HEK293 T-REx D1 cells, calcium flux, agonist mode; actives 1% (n = 360,000); in the data active = activation above about 30%
Target sequence (P21728 whole entry, looked up): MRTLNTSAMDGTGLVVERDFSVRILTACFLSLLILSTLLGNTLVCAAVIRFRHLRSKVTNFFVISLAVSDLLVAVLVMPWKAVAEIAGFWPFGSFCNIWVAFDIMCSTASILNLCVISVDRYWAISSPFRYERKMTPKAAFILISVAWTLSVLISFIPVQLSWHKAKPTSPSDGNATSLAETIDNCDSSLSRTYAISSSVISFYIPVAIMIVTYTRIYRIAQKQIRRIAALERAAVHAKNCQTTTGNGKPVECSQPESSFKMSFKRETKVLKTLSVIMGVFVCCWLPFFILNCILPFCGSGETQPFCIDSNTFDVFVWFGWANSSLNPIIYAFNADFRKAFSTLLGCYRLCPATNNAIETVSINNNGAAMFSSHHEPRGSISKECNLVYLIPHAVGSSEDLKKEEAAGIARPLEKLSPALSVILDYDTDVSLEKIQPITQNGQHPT
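Tetracycline-induced HEK293 TREx D1 cells, force-coupled to calcium signalling, were dye-loaded with a no-wash calcium kit. Compound was pin-added after a 10 s baseline. Fluorescence was read kinetically at 1 cycle/s for 180 s, with calcium rises flagged as agonism.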
D1 antag = human D1 dopamine receptor antagonism; P21728; HEK293 TREx D1 cells, calcium flux, dopamine EC80; hits give low values; activity change, negative = inhibition, % at 10 µM; actives 3.2% (n = 360,000); in the data active = activity change below about -30%
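Calcium flux readout: force-coupled, inducible Hek293 Trex D1 line, cells induced overnight at 30 C with tetracycline, dye-loaded 30–90 min at RT. Antagonism scored against EC80 dopamine challenge given 180 s after compound.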
D1 potentiator = enhances dopamine response at the human D1 receptor | actives 0.036% (n = 360,000) | P21728 | potentiation, % at 10 µM | HEK293 TREx D1 cells, calcium flux, dopamine EC20 potentiation; in the data active = potentiation above about 30%
DRD3 agonist = agonists of human D3 dopamine receptor; max activation, %; AID 652048; D3R DiscoveRx beta-arrestin cells, luminescence, 90 min; actives 0.58% (n = 410,000); P35462; in the data active = max activation above about 30%
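Agonist mode: compounds and dopamine controls were applied to plated cells for 90 min at 37 degrees C after an overnight attachment at 1500 cells/well. Luminescent read-out followed 30 - 60 minutes at room temperature with DiscoveRx detection reagent.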
D3 antag = D3 dopamine receptor (human) antagonism | P35462 | D3R cells, DiscoveRx beta-arrestin luminescence, antagonist mode; hits give low values | max response, negative = inhibition, % | actives 2.5% (n = 360,000) | AID 652054; in the data active = max response below about -50%; inconclusive = no clear call, values can overlap the other calls
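Cells plated overnight at 1500 cells/well, then exposed to library compounds with dopamine controls for 90 minutes at 37 degrees C. DiscoveRx reagent added for 30–60 minutes at room temperature; luminescence read, quantitative HTS format.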
Of the large screens only hits and unclear results are named; the others gave an inactive call. Only some compounds are listed: those with a hit (about 6.1% of all), similar ones and a draw of the others.

Cc1ccnc(NC(=O)C2CC(=O)N(Cc3ccccc3)C2)c1 (stereo unspecified)	D1 antag -43.7
Cc1[nH]c2ccccc2c1C(=O)CN1C(=O)C(=O)N(Cc2ccco2)C1=O	none
Cc1ccc(NC(=O)/C(C#N)=C/c2ccc(-c3ccc(Cl)c(C(=O)O)c3)o2)cc1C	none (no result: D3 antag)
Cc1cccc(OCC(=O)N(Cc2cccc(Cl)c2)Cc2ccco2)c1C	D1 ag 31 (no result: D3 antag)
COCCNc1cc(N2CCN(C3CCCCC3)CC2)c2noc3c2c1C(=O)c1ccccc1-3	none (no result: D3 antag)
Cc1cccc(NS(=O)(=O)c2ccc(C(=O)NCC(c3ccccc3)N(C)C)cc2)c1C (stereo unspecified)	D1 ag 48
N=C1C(c2nc3ccccc3[nH]2)=C(O)CN1c1ccc(F)cc1	D1 antag -30
COc1ccc(C(CNC(=O)c2cccc(NS(=O)(=O)c3ccccc3)c2)N2CCCC2)cc1 (stereo unspecified)	D3 antag -88 (no result: D1 ag, D1 antag, D1 potentiator)
COc1ccc(/C=C/C(=O)OCC(=O)c2ccc3c(c2)NC(=O)CO3)cc1	D1 potentiator 30
C[C@@H](CN1CC(=O)NC(=O)C1)N1CC(=O)NC(=O)C1	none (no result: D1 ag, D1 antag, D1 potentiator, D3 antag)
O=C1N/C(=N\S(=O)(=O)c2ccccc2)S/C1=C\c1cc([N+](=O)[O-])ccc1O	D1 ag 168
CC(C)NC(=O)c1ccc(CN2CCc3ccccc3C2)cc1	D3 antag -65.9
CC(C)(C)C(=O)OCOC(=O)C1N2C(=O)CC2S(=O)(=O)C1(C)C (stereo unspecified)	none (no result: D1 ag, D1 antag, D1 potentiator, D3 antag)
CCN1CCN(C(=O)c2cnn3c(C(F)F)cc(-c4ccc(C)cc4)nc23)CC1	D3 antag -56
Cc1oc2ncn(C)c(=O)c2c1C(=O)Nc1ccc(F)cc1	none (no result: D3 antag)
COc1ccc(Cn2ccc3nc(C)c(C(=O)N4CCN(c5ccccc5F)CC4)cc3c2=O)cc1	none (no result: D3 antag)
Cc1ccccc1-n1nnnc1SCC(=O)Nc1ccc(N2CCN(C)CC2)cc1	D1 antag -77
CCC(C)NC(=O)c1cccc(NC(=O)c2nsc3ccccc23)c1 (stereo unspecified)	none (no result: D3 antag)
CCOc1ccc(Nc2sc(C(=O)c3ccc4c(c3)OCO4)c(N)c2S(=O)(=O)c2ccc(C)cc2)cc1	D1 ag 37.4 (no result: D3 antag)
Cc1ccc(Oc2ccc(NC(=O)c3ccco3)cc2)cc1	D1 antag -47
CCOC(=O)C1=C(C)NC(C)=C(C(=O)OCC)C1C(=O)OCC(=O)N(C)C1CCS(=O)(=O)C1 (stereo unspecified)	D1 antag -36
COc1ccc(OC)c(/C=C2/Sc3ccccc3C2=O)c1	D1 ag 311.9
CC1=CC(=O)C=CC1=Nc1ccc(N(C)C)cc1	D3 antag -51 (no result: D1 ag, D1 antag, D1 potentiator)
COC(=O)c1cc(Cl)c(N)cc1OC	none
Cc1cccc(C)c1OCC(O)CN1CCN(c2ccccn2)CC1 (stereo unspecified)	DRD3 agonist 59
CCOC(=O)c1ccc(NC(=O)C2CCN(S(=O)(=O)Cc3ccccc3)CC2)cc1	none (no result: D3 antag)
FC(F)Oc1ccc(-c2csc(=Nc3cccnc3)n2CC2CCCO2)cc1 (stereo unspecified)	D1 antag -31
CC1=NC(=O)C(N=Nc2ccccc2)N1c1ccccc1 (stereo unspecified)	D3 antag -58
CCN(CC)S(=O)(=O)c1ccc2oc(SCC(=O)NC3CC3)nc2c1	none
COc1ccc(Oc2ccc(/C=C/C(=O)c3cccc(OC)c3)cc2[N+](=O)[O-])cc1	D3 antag -56
CCCCNC(=O)Cn1c(=O)cc(C)c2c(C)nn(-c3cccc(Cl)c3C)c21	none (no result: D3 antag)
CCc1ccc2nc(N(CCCN(C)C)C(=O)c3ccc(S(=O)(=O)N4CCCc5ccccc54)cc3)sc2c1	none
CC(NC(=O)[C@H](C)NC(=O)N1CCn2c1nc1ccccc12)c1ccccc1 (stereo partly specified)	none
Cc1ccc(-n2nc(C(=O)NC(C)C)c(=O)n(C)c2=O)cc1	none (no result: D3 antag)
O=C(NCc1ccc(F)cc1)C(c1ccco1)N(C(=O)c1csnn1)c1ccccc1 (stereo unspecified)	DRD3 agonist 49 (no result: D1 potentiator)
CN[C@@H]1[C@@H](O)[C@@H](O[C@@H]2[C@@H](O)[C@H](O[C@H]3O[C@H](CN)[C@@H](O)[C@H](O)[C@H]3O)[C@@H](N)C[C@H]2NC(=O)C(O)CN)OC[C@]1(C)O (stereo partly specified)	none (no result: D1 ag, D1 antag, D1 potentiator, D3 antag)
COc1ccc(C(=O)CN2C3=NCCCN3c3ccccc32)cc1OC	D1 antag -44
CC(=O)c1ccc(NC(=O)C2=CC(c3ccc(C)cc3)=NS(=O)(=O)N2C)cc1	D1 antag -46 (no result: D3 antag)
O=[N+]([O-])c1ccc(S(=O)(=O)NCC(c2ccco2)N2CCc3ccccc3C2)cc1 (stereo unspecified)	D3 antag -57.1
CCN1CCN(C(c2ccccc2)c2nnnn2Cc2ccc(OC)cc2)CC1 (stereo unspecified)	none
COc1ccc2oc(=O)c(C(=O)NCCc3c(C)[nH]c4c(C)cccc34)cc2c1	none (no result: D3 antag)
CCOC(=O)CNC(=O)c1cc2c(=O)n3cccc(C)c3nc2n1C	none (no result: D3 antag)
CCN(CC)C(=O)C1=C(C)Nc2nc3ccccc3n2C1c1ccc(Br)cc1 (stereo unspecified)	none (no result: D3 antag)
CC[C@H]1NC(=O)[C@@H](NC(=O)c2ncccc2O)[C@@H](C)OC(=O)[C@H](c2ccccc2)NC(=O)[C@@H]2CC(=O)CCN2C(=O)[C@H](Cc2ccccc2)N(C)C(=O)[C@@H]2CCCN2C1=O	none (no result: D1 ag, D1 antag, D1 potentiator, D3 antag)
COc1ccc(-c2noc(CSCC(=O)Nc3ccc(C)cc3Br)n2)cc1OC	none (no result: D3 antag)
COC(=O)c1ccccc1NC(=O)C1CCCCC1C(=O)O (stereo unspecified)	none
CC(CN(C)Cc1ccccc1)OC(=O)c1ccc(F)cc1 (stereo unspecified)	D3 antag -69
CC(C)(C)c1ccc(C(=O)NCc2cccnc2)cc1	none
Fc1ccc(NC(=S)NNc2ncc(C(F)(F)F)cc2Cl)c(F)c1	D3 antag -74.8 (no result: D1 antag)
O=C(CCn1c(=O)sc2ccccc21)NCc1ccco1	D1 ag 79
Cc1cc(C(=O)NCCc2ccc(S(=O)(=O)NC(=O)NN3CCCCCC3)cc2)no1	none (no result: D1 ag, D1 antag, D1 potentiator, D3 antag)
CCOc1ccc(N/C(C)=C/C(=O)c2ccc3c(c2)OCCO3)cc1	DRD3 agonist 32.8
Cc1ccc(S(=O)(=O)N2CCCCC2)cc1C(=O)Nc1ccc(N2CCOCC2)cc1	none
O=C(CCCN1CCC(O)(c2cccc(C(F)(F)F)c2)CC1)c1ccc(F)cc1	D1 ag 61, D3 antag -61
O=C(COC(=O)c1ccccc1Nc1ccccc1)Nc1ccccc1	none
Cc1c(C)n(C)c2ccc(C(=O)NCCCN3CCCC3)cc12	none
N#Cc1cccc(C(c2nnnn2C2CCCC2)N2CCCCCC2)c1 (stereo unspecified)	D3 antag -54
CCC1Oc2ccccc2N(CC(=O)NCCN2CCc3ccccc3C2)C1=O (stereo unspecified)	D3 antag -53
O=C(Nc1ccc(F)cc1)Nc1ccc2snnc2c1	D1 ag 48, D1 antag -31 (no result: D3 antag)
Cc1cc(=O)oc2cc(OCC(=O)Nc3c(C(C)C)cccc3C(C)C)ccc12	none (no result: D3 antag)
CCCN1CCN(CCCNC(=O)CN2C(=O)c3cccnc3Oc3ccc(Cl)cc32)CC1	D3 antag inconclusive

Screening data as filed in PubChem BioAssay.
